# Experiments:
# Assay in all cases: DAPPL (digital affinity profiling via proximity ligation, sequencing); 10 mM Tris-HCl pH 7.5, 50 mM NaCl, 1 mM DTT, 4% glycerol, room temperature, 30 min; GST-TFs on glutathione beads, 16-mer random dsDNA library, 0.1% formaldehyde crosslink after washing; high values mean tight binding
# [1] = target: T1, FLI1 (Homo sapiens, UniProt Q01543 1-452); details: protein: recombinant; tags: N-terminal GST; dsDNA, one strand shown
# T1 sequence: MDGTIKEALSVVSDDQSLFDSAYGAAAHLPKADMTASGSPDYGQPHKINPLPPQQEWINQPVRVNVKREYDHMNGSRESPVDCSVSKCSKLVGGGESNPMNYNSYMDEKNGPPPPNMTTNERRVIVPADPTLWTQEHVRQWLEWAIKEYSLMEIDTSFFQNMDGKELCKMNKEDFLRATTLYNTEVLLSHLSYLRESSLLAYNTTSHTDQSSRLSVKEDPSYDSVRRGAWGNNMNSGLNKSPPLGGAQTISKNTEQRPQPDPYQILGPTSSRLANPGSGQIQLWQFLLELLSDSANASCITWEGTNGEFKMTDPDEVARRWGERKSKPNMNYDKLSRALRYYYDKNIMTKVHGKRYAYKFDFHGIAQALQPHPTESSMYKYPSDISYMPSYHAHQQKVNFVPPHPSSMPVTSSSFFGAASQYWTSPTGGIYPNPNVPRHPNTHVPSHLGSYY
# How it was run: (§1)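 Human transcription factors were made in yeast as GST fusions, captured on glutathione beads and barcoded with DNA. With a tag-only sample included, the pool was incubated with 200 nmole of a random double-stranded 16-mer DNA library in Tris/NaCl/DTT/glycerol buffer at room temperature for 30 min, then crosslinked with 0.1% formaldehyde after washing, ligated by proximity, amplified and sequenced. For binding signal, each hexamer's read frequency for a factor is divided by its frequency for the tag-only sample.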
# [2] = target: T2, ELK1 (Homo sapiens, UniProt P19419 1-428); details: protein: recombinant; tags: N-terminal GST; dsDNA, one strand shown
# T2 sequence: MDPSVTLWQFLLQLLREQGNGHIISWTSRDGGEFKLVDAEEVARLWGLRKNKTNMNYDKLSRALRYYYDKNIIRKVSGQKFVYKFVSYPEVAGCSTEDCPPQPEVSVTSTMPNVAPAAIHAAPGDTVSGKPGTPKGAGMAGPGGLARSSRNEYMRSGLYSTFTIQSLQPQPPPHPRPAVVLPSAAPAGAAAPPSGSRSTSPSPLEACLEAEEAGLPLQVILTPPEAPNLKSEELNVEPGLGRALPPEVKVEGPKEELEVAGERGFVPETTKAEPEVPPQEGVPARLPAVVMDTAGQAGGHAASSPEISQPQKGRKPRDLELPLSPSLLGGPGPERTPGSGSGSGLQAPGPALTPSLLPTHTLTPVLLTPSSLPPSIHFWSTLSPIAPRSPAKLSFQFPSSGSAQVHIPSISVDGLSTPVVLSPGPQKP
# How it was run: as §1
# [3] = target: T3, GABPA (Homo sapiens, UniProt Q06546 1-454); details: protein: recombinant; tags: N-terminal GST; dsDNA, one strand shown
# T3 sequence: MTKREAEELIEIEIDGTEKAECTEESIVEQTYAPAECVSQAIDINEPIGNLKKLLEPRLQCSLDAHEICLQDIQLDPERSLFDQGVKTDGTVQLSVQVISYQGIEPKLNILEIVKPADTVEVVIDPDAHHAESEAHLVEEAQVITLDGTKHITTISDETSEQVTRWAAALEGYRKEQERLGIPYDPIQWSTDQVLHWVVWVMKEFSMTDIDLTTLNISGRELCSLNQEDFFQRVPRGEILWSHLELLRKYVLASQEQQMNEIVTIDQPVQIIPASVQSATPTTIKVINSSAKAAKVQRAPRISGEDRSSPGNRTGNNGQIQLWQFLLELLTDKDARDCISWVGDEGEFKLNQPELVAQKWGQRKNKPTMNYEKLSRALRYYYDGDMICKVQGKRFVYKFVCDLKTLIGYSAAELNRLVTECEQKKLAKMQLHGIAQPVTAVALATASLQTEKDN
# How it was run: as §1
# [4] = target: T4, ERG (Homo sapiens, UniProt P11308 1-479); details: protein: recombinant; tags: N-terminal GST; dsDNA, one strand shown
# T4 sequence: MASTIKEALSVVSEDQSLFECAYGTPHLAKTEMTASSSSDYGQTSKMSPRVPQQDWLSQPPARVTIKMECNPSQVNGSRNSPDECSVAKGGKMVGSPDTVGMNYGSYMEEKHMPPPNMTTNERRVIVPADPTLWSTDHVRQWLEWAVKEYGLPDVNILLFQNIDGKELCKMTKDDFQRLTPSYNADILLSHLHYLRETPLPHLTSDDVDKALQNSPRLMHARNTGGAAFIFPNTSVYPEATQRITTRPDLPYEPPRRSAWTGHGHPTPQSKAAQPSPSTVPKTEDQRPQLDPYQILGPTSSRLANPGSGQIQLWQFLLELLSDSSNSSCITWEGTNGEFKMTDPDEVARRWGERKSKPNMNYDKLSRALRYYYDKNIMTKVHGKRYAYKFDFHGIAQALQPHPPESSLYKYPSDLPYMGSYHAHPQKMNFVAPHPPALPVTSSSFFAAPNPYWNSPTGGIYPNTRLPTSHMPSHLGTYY
# How it was run: as §1
# [5] = target: ELF1 (Homo sapiens, UniProt P32519 1-619); details: protein: recombinant; tags: N-terminal GST; dsDNA, one strand shown
# How it was run: as §1
# [6] = target: T5, EHF (Homo sapiens, UniProt Q9NZC4 1-300); details: protein: recombinant; tags: N-terminal GST; dsDNA, one strand shown
# T5 sequence: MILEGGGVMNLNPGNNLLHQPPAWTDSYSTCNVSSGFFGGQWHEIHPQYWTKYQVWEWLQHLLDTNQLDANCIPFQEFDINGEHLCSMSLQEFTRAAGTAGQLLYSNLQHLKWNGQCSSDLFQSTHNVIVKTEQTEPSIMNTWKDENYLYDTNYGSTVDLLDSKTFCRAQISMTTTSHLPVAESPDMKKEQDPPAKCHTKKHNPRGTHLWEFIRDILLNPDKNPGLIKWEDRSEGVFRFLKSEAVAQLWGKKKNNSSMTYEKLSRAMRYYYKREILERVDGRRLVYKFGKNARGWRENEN
# How it was run: as §1
# [7] = target: SPI1 (Homo sapiens, UniProt P17947 1-270); details: protein: recombinant; tags: N-terminal GST; dsDNA, one strand shown
# How it was run: as §1
# [8] = target: SPIB (Homo sapiens, UniProt Q01892 1-262); details: protein: recombinant; tags: N-terminal GST; dsDNA, one strand shown
# How it was run: as §1
# [9] = target: T6, ELK3 (Homo sapiens, UniProt P41970 1-407); details: protein: recombinant; tags: N-terminal GST; dsDNA, one strand shown
# T6 sequence: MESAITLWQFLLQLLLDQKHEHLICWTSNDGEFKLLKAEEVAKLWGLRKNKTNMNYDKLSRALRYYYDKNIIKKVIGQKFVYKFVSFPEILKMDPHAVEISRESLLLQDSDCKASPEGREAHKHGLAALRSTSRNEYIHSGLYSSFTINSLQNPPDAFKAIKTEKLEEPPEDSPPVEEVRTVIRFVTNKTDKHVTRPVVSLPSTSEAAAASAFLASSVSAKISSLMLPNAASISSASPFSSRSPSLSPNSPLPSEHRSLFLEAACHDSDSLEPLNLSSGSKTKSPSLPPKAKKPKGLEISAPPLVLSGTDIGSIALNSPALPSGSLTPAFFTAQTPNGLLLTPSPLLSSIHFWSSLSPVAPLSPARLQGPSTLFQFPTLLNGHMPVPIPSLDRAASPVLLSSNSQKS
# How it was run: as §1
# [10] = target: T7, FEV (Homo sapiens, UniProt Q99581 1-238); details: protein: recombinant; tags: N-terminal GST; dsDNA, one strand shown
# T7 sequence: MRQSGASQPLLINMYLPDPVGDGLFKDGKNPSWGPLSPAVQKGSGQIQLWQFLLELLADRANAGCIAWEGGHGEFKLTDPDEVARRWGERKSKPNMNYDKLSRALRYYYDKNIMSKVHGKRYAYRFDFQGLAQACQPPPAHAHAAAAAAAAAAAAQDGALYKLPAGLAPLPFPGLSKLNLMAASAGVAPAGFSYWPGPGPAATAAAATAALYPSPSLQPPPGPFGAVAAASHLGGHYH
# How it was run: as §1
# [11] = target: ETV5 (Homo sapiens, UniProt P41161 1-510); details: protein: recombinant; tags: N-terminal GST; dsDNA, one strand shown
# How it was run: as §1
# [12] = target: HSF1 (Homo sapiens, UniProt Q00613 1-529); details: protein: recombinant; tags: N-terminal GST; chain copies: 3; dsDNA, one strand shown
# How it was run: as §1
# [13] = target: T8, SPIC (Homo sapiens, UniProt Q8N5J4 1-248); details: protein: recombinant; tags: N-terminal GST; dsDNA, one strand shown
# T8 sequence: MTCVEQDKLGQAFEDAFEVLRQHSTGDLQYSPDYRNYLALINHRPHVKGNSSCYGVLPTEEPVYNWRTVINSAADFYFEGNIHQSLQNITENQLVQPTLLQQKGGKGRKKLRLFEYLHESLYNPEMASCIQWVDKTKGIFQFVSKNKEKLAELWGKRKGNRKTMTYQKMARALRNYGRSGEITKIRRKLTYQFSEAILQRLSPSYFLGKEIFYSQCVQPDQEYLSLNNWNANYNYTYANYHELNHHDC
# How it was run: as §1
# [14] = target: ELF4 (Homo sapiens, UniProt Q99607 1-663); details: protein: recombinant; tags: N-terminal GST; dsDNA, one strand shown
# How it was run: as §1
# [15] = target: T9, ELK4 (Homo sapiens, UniProt P28324-2 1-405); details: protein: recombinant; tags: N-terminal GST; dsDNA, one strand shown
# T9 sequence: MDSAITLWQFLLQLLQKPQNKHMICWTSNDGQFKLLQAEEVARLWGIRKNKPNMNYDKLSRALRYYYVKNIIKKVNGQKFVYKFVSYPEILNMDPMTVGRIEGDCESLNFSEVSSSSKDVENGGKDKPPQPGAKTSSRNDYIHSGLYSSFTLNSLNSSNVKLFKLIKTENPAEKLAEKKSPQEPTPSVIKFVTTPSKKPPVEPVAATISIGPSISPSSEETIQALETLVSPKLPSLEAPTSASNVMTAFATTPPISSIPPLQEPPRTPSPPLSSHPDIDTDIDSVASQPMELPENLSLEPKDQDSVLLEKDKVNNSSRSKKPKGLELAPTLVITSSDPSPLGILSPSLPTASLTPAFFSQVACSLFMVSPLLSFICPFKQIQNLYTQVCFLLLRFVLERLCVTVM
# How it was run: as §1
# [16] = target: T10, ETV2 (Homo sapiens, UniProt O00321 1-342); details: protein: recombinant; tags: N-terminal GST; dsDNA, one strand shown
# T10 sequence: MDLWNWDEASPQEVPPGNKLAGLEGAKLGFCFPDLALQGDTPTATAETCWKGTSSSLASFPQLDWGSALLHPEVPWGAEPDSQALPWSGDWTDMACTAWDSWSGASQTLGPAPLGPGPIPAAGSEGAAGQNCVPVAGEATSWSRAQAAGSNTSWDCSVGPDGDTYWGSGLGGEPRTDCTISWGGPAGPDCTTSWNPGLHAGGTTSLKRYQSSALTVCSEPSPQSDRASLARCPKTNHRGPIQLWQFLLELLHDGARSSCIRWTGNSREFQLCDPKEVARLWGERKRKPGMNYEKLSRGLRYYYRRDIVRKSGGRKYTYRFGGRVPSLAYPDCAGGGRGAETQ
# How it was run: as §1
# [17] = target: T11, ELF3 (Homo sapiens, UniProt P78545 1-371); details: protein: recombinant; tags: N-terminal GST; dsDNA, one strand shown
# T11 sequence: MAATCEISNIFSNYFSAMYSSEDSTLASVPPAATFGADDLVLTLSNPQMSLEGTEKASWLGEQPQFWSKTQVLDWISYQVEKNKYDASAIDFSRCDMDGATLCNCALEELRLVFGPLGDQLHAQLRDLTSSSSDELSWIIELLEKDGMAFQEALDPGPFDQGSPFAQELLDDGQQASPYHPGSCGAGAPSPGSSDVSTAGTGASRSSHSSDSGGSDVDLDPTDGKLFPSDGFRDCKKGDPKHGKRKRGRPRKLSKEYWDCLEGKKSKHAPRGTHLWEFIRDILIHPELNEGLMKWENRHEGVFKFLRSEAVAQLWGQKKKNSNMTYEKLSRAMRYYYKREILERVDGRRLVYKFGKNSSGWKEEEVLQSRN
# How it was run: as §1
# [18] = target: CRX (Homo sapiens, UniProt O43186 1-299); details: protein: recombinant; tags: N-terminal GST; dsDNA, one strand shown
# How it was run: as §1
# [19] = target: ETV1 (Homo sapiens, UniProt P50549 1-477); details: protein: recombinant; tags: N-terminal GST; dsDNA, one strand shown
# How it was run: as §1
# Sequence of ELF4 (Q99607 whole entry): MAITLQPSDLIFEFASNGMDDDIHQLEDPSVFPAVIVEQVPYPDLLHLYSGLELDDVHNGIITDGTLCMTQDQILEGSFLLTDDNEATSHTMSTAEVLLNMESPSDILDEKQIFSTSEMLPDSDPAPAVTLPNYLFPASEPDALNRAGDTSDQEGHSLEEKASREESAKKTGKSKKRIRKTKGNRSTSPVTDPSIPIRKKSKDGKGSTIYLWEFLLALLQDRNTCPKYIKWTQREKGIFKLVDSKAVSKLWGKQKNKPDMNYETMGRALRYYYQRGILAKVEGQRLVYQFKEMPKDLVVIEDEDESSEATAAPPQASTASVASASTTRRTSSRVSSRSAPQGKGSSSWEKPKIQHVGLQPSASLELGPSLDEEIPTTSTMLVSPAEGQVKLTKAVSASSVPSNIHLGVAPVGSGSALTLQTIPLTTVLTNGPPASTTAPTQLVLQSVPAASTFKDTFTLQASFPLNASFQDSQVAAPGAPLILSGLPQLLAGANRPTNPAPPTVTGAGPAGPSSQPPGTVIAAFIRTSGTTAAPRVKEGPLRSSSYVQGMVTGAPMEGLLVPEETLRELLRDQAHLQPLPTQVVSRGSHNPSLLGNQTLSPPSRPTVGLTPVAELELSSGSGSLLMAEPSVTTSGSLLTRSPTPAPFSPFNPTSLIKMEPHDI
# Sequence of SPIB (Q01892 whole entry): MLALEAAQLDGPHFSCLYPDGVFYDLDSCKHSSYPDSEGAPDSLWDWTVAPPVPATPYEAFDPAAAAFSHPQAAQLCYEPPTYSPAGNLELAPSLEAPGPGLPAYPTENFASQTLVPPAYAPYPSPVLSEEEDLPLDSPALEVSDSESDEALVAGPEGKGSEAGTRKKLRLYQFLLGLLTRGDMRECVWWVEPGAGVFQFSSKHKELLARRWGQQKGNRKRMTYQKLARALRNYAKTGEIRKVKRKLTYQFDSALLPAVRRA
# Sequence of HSF1 (Q00613 whole entry): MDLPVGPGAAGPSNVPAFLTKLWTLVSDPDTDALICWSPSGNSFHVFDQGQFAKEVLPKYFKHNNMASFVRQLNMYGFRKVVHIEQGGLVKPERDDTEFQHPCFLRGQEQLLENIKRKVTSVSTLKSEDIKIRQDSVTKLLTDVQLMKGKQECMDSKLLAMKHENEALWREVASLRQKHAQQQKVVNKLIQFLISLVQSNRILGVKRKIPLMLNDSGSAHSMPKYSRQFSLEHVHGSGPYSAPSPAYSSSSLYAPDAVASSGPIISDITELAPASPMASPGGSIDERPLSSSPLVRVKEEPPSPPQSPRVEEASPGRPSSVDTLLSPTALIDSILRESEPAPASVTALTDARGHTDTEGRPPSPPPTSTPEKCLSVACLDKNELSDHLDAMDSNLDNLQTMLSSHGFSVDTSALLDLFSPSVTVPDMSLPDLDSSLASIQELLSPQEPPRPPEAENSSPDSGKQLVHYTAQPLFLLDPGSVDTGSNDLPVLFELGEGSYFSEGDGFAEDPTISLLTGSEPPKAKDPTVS
# Sequence of ETV1 (P50549 whole entry): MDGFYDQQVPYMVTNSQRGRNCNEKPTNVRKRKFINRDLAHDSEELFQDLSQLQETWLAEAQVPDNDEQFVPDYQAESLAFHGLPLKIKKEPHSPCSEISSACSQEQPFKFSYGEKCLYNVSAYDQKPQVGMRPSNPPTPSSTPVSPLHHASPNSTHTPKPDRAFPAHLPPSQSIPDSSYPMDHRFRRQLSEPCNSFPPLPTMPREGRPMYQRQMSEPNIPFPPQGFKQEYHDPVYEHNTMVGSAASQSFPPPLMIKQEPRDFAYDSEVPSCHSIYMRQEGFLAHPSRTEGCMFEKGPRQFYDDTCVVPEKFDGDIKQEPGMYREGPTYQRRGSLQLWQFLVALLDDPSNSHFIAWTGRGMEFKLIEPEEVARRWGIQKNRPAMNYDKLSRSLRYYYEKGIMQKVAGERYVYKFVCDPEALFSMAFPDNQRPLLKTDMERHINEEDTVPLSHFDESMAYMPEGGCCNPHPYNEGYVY
# Sequence of ETV5 (P41161 whole entry): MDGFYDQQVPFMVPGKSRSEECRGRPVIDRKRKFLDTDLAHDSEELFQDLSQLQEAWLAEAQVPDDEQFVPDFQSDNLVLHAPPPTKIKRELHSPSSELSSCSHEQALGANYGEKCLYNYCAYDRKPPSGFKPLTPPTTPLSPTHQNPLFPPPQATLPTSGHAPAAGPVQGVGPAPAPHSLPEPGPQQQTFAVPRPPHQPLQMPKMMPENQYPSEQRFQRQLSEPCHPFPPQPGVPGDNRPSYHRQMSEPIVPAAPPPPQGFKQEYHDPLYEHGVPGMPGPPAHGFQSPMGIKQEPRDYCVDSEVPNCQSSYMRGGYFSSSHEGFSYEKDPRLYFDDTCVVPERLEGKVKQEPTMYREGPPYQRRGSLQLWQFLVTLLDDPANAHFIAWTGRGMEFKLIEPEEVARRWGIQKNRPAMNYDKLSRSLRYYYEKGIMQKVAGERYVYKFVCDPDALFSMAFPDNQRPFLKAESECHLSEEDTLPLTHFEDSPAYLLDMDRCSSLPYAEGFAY
# Sequence of CRX (O43186 whole entry): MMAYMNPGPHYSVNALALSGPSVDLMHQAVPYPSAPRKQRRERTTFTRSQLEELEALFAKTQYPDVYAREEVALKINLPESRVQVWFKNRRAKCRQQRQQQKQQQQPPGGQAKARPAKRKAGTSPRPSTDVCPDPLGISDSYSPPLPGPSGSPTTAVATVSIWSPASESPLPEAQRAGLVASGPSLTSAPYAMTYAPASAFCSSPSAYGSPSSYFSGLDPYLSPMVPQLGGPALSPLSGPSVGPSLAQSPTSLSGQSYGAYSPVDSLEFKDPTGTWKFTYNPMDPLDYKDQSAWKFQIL
# Sequence of ELF1 (P32519 whole entry): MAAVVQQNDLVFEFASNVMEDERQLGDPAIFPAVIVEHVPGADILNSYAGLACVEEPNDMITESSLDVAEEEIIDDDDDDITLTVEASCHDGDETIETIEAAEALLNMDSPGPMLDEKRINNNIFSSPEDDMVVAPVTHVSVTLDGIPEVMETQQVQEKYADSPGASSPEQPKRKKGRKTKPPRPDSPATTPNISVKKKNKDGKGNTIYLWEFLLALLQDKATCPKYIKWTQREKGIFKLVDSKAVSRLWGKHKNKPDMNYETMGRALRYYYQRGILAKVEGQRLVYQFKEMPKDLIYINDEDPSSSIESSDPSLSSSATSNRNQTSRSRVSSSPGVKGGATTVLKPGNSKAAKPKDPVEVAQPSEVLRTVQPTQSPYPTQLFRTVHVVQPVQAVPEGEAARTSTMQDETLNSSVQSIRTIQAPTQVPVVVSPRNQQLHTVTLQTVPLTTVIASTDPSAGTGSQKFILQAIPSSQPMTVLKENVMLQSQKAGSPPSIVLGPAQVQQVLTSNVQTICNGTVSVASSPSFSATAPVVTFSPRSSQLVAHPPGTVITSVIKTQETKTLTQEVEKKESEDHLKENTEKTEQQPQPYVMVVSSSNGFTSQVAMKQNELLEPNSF
sequence,measurement,setting,value
AAATTC,binding signal,[1],"1.31 fold enrichment (6-mer frequency, TF over GST control)"
same,binding signal,[2],"1.31 fold enrichment (6-mer frequency, TF over GST control)"
same,binding signal,[3],"1.4 fold enrichment (6-mer frequency, TF over GST control)"
same,binding signal,[4],"1.24 fold enrichment (6-mer frequency, TF over GST control)"
same,binding signal,[5],"1.31 fold enrichment (6-mer frequency, TF over GST control)"
same,binding signal,[6],"1.32 fold enrichment (6-mer frequency, TF over GST control)"
same,binding signal,[7],"1.26 fold enrichment (6-mer frequency, TF over GST control)"
same,binding signal,[8],"1.33 fold enrichment (6-mer frequency, TF over GST control)"
same,binding signal,[9],"1.42 fold enrichment (6-mer frequency, TF over GST control)"
same,binding signal,[10],"1.26 fold enrichment (6-mer frequency, TF over GST control)"
same,binding signal,[11],"1.38 fold enrichment (6-mer frequency, TF over GST control)"
same,binding signal,[12],"1.95 fold enrichment (6-mer frequency, TF over GST control)"
same,binding signal,[13],"1.34 fold enrichment (6-mer frequency, TF over GST control)"
same,binding signal,[14],"1.32 fold enrichment (6-mer frequency, TF over GST control)"
same,binding signal,[15],"1.15 fold enrichment (6-mer frequency, TF over GST control)"
same,binding signal,[16],"1.26 fold enrichment (6-mer frequency, TF over GST control)"
same,binding signal,[17],"1.35 fold enrichment (6-mer frequency, TF over GST control)"
same,binding signal,[18],"1.51 fold enrichment (6-mer frequency, TF over GST control)"
same,binding signal,[19],"1.3 fold enrichment (6-mer frequency, TF over GST control)"

# — paper PMC7862700, “An all-to-all approach to the identification of sequence-specific readers for epigenetic DNA modifications on cytosine”
